Consider 100 compounds from PubChem BioAssay AID463173 (ICCB-Longwood Screening Facility, Harvard Medical School, 2010).

Among all 52,000 compounds or so, about 4,300 (8.3%) were called active. Cut-off read from the data, not from the text of the source: active = survival mostly below about 52% (no sharp cut-off); inactive = mostly above about 56%. For the sample, actives were picked, then their nearest neighbours and some compounds at random.

In the assay the test system is DeltatarO mutant. The assay can be described thus: S. aureus survival, RN4220 and DeltatarO strains – OD600, teichoic acid synthesis inhibitors, primary screen (AID 463173). The note with it: S. aureus RN4220 wild type/DeltatarO growth, OD600, 18 h, stronger effect = lower value, screened at 18.75 µg/mL (by protocol).
For the compound `COc1nc(C)ccc1-c1noc(-c2ccccc2)n1`, the survival is 102% (inactive).
Regarding `COc1cccc(Cn2c(SCC(=O)N(C)c3ccccc3)nc3ccccc32)c1`, the survival was -4% (active).
For `COc1cc2c(C(=O)Nc3cc(OC)c(OC)c(OC)c3)cn(C)c(=O)c2cc1OC`, the survival is 63% (inactive).
With `CCOc1ccc(CNCCSc2nnnn2C)cc1OC`, the survival was 65% (inactive).
As for `CCc1ccc(NC(=O)CC2C(=O)N(c3cccc(C)c3)C(=O)N2Cc2ccc(F)cc2)cc1` (stereo not given), the survival is 89% (inactive).
Consider `Cc1ccc(NC2(c3ccccc3)C(=O)c3ccccc3C2=O)cc1F`, for which the survival was 58% (active).
The figure for `COc1cc(C(=O)OCc2cc(=O)n3ccsc3n2)cc(OC)c1OC` is -2% (active); for `Cc1cc(C)cc(NC(=O)c2cccc3c2C(=O)N(C2CCCCC2)C3)c1` it is 33% (active).
As to `Cc1nc(N2CCOCC2)c2c(C(=O)N3CCN(c4cccc(C(F)(F)F)c4)CC3)c(C)oc2n1`, the survival was 105% (inactive).
`CCN(c1ccc(OC)cc1)S(=O)(=O)c1nnc(NC(=O)COc2ccc(F)cc2)s1`: the survival is 70% (inactive).
Then `CCOc1ccc(CCNC(=O)Cn2ncn3c(cc4ccccc43)c2=O)cc1OCC`, with 85% (inactive); and `O=C(Nc1nnc2n1CCS2)c1ccccc1C(F)(F)F`, with 93% (inactive); and `COc1ccccc1N1CCN(c2nc3ccc(C(=O)c4ccccc4)cc3n3c(C)nnc23)CC1`, with 46% (active).
Turning to `O=C(NCC1CCCO1)c1cc2ccccc2oc1=O` (stereo not given), the survival is 80% (inactive).
For the compound `COc1cccc2cc(C(=O)NCCc3c(C)[nH]c4ccc(Br)cc34)c(=O)oc12`, the survival is 121% (inactive).
For the compound `COc1cccc(C(=O)Nc2c(C(=O)Nc3ccc(F)cc3)oc3ccccc23)c1OC`, the survival was 60% (inactive).
For `Nc1no[n+]([O-])c1C(=O)NCCO`, the survival was 65% (inactive).
Regarding `CCc1cccc(C)c1NC(=O)CN1CCCN(Cc2ccccc2Cl)S1(=O)=O`, the survival was 55% (inactive).
As for `COc1ccc(S(=O)(=O)NC2(C(F)(F)F)NC(=O)N(CCc3ccccc3)C2=O)cc1` (stereo not given), the survival is 99% (inactive).
For the compound `Cc1cccc(NC(=O)Cn2cc(C(=O)C3CCCCC3)c3ccccc32)c1C`, the survival was 63% (inactive).
Consider `Cc1ccc2c(c1)cc1c(=O)n(CC(=O)N(C)c3ccccc3)nc(C)n12`, for which the survival was 129% (inactive).
Consider `NNC1=NC2CS(=O)(=O)CC2S1` (stereo not given), for which the survival is 56% (inactive).
For `O=C(CSc1nnc(-c2ccccc2)o1)Nc1ccccc1`, the survival is 82% (inactive).
For `COc1cccc(OC(=O)N2CCOCC2)c1`, the survival is 103% (inactive).
`O=c1n(Cc2cccc(F)c2)c2ccccc2c2nc(-c3ccccc3)nn12`: the survival is 33% (active).
Regarding `COc1ccc(N2CCN(C(=O)COCc3cc(-c4ccc5c(c4)OCO5)on3)CC2)cc1`, the survival is 92% (inactive).
Then `CC(NC(=O)CCn1c(=O)c2cccn2c2ccc(F)cc21)c1ccccc1` (stereo not given), with 59% (inactive).
On to `CCC(Sc1nc2nccnc2c(=O)n1Cc1ccc(C)cc1)C(=O)NC1CCCCC1` (stereo not given), for which the survival is 39% (active).
Consider `Cn1c(=O)c2c(nc(NCCc3ccccc3)n2Cc2cccc(Br)c2)n(C)c1=O`, for which the survival was 50% (inactive).
Take `CCOC(=O)c1sc2cccc(F)c2c1S(=O)(=O)Nc1ccccc1F`: the survival was 99% (inactive).
As for `COc1ccc(N2CCN(CCCNC(=O)c3cc(Nc4ccc(OC)cc4OC)nc4ccccc34)CC2)cc1`, the survival was 87% (inactive).
As to `CCC1=Nc2cc(C(=O)NC3CCCC3)ccc2Sc2ccc(Cl)cc21`, the survival is 58% (inactive).
`Cc1ccc(S(=O)(=O)c2nc(-c3cccs3)oc2N2CCCCC2)cc1`: the survival is 39% (active).
Then `CC1CCN(S(=O)(=O)c2nnc(NC(=O)c3cccc(F)c3)s2)CC1`, with 31% (active).
For `NC(=O)CCn1c2ccccc2c2ccccc21`, the survival is 78% (inactive).
As for `Cc1ccc(-c2noc(-c3ccc(N4CCC(C)CC4)c([N+](=O)[O-])c3)n2)cc1`, the survival is 85% (inactive).
The figure for `CCN(CC)c1ccc2cc(-c3nnc(-c4cccc(Cl)c4)o3)c(=O)oc2c1` is 69% (inactive); for `CC(C)OCCCn1c(SCC(=O)c2ccccc2)nc2c(sc3ccccc32)c1=O` it is 88% (inactive).
For `Cc1ccc(N(C)C(=O)C2CCN(S(=O)(=O)c3cn(C)cn3)CC2)cc1`, the survival is 37% (active).
On to `COc1cc(-c2nc3sccn3c2Nc2c(C)cccc2C)ccc1O`, for which the survival is 125% (inactive).
Then `O=c1[nH]cnc2scc(-c3ccsc3)c12`, with 104% (inactive).
As to `COC(=O)C1(C)NC(c2ccc(OC)cc2)C2C(=O)N(c3ccccc3)C(=O)C21` (stereo not given), the survival is 80% (inactive).
For `CCC(=O)NC(c1ccccc1OC)c1cc(Cl)c2cccnc2c1O` (stereo not given), the survival is 68% (inactive).
For `CCOc1ccc(CNC(=O)Cn2nc(C)n3cccc3c2=O)cc1`, the survival is 101% (inactive).
As for `O=C(CCNS(=O)(=O)c1ccc2c(c1)CCCC(=O)N2)NCc1ccccc1Cl`, the survival was 87% (inactive).
Then `Cc1ccc2nc(SCC(=O)Nc3ccc(C#N)cc3)[nH]c2c1`, with 64% (active); and `O=C(CSc1oc(-c2ccco2)nc1S(=O)(=O)c1ccc(Cl)cc1)c1ccc(Cl)cc1`, with 80% (inactive).
`Cn1nnnc1SCCNCc1ccc(OCc2ccc(Cl)cc2)cc1`: the survival was 68% (inactive).
Then `CCn1nc(C)c2c(-c3ccccc3)cc(=O)n(C(C)C(=O)NCCc3ccc(Cl)cc3)c21` (stereo not given), with 87% (inactive).
Take `O=c1oc2ccccc2c(O)c1CN1CCCCC1`: the survival is 25% (active).
Turning to `COc1ccc(CNCCC(c2ccc3c(c2)OCO3)c2ccccc2OC)cc1` (stereo not given), the survival was 1% (active).
As to `COc1ccc(N2CCN(CCCNC(=O)c3ccc4nc(N5CCCCC5)sc4c3)CC2)cc1`, the survival was 78% (inactive).
The figure for `O=C(Cn1c(C(=O)NCc2ccco2)cc2sccc21)c1ccccc1` is 92% (inactive).
Regarding `Cc1cccc(C)c1NC(=O)C(c1ccccc1)N(Cc1ccco1)C(=O)Cn1nnc2ccccc21` (stereo not given), the survival is 74% (inactive).
In the case of `CCOc1ccc(-c2nnc(SCC(=O)NC3CCCC3)nc2-c2ccc(OCC)c(OC)c2)cc1OC`, the survival is 71% (inactive).
As to `Cc1csc2nc(-c3cccc(NC(=O)C(C)C)c3)cn12`, the survival was 73% (inactive).
With `COc1ccc(Cn2ccc3nc(C)c(C(=O)Nc4ccc(OC)cc4)cc3c2=O)cc1`, the survival was 89% (inactive).
Regarding `CCOc1ccc(CN2CCc3nc(Nc4ccc5c(c4)OCCO5)ncc3C2)cc1`, the survival was 89% (inactive).
For `NC(=O)CSc1nc2cc3c(cc2c(=O)n1CCCCCC(=O)NCc1ccc2c(c1)OCO2)OCO3`, the survival is 81% (inactive).
Consider `Cc1cccc(CS(=O)(=O)c2ncc(Cl)c(C(=O)Nc3nnc(C(C)C)s3)n2)c1`, for which the survival was 28% (active).
With `Nc1nc(SC#CC(F)(F)F)ns1`, the survival was 13% (active).
Regarding `CCSc1nn(CC(=O)Nc2ccc(C(=O)OC)cc2)c(N)c1S(=O)(=O)c1ccc(C)cc1`, the survival is 37% (active).
In the case of `O=C(CSc1nc2c([nH]c3ccccc32)c(=O)n1-c1cccc(C(F)(F)F)c1)N1CCc2ccccc21`, the survival was 78% (inactive).
Consider `Cc1cc(C)c(NC(=O)CN2C(=O)CCSc3ccc(S(=O)(=O)N4CCCC4)cc32)c(C)c1`, for which the survival was 84% (inactive).
In the case of `CCOc1ccc(C(=O)Nc2cc(-c3nc4cc(OC)ccc4o3)ccc2C)cc1[N+](=O)[O-]`, the survival is 62% (inactive).
The figure for `Cc1ccc(S(=O)(=O)NCC(c2ccc(N(C)C)cc2)N2CCc3ccccc32)cc1` (stereo not given) is 0% (active).
On to `O=C(Nc1ccccc1C(F)(F)F)C1CCN(S(=O)(=O)Cc2ccccc2)CC1`, for which the survival was 75% (inactive).
The figure for `COc1ccc(-n2c(/C=C/c3cc(OC)c(OC)cc3OC)nc3cc4ccccc4cc3c2=O)cc1Cl` is 115% (inactive).
The figure for `CCCCC(CC)Cn1c(Oc2ccccc2)nc2c1c(=O)n(C)c(=O)n2C` (stereo not given) is -15% (active); for `Cc1coc2cc3oc(=O)c(CC(=O)NCCc4ccccc4)c(C)c3cc12` it is 84% (inactive); for `CC(C)(SC1CC(=O)N(c2ccccc2)C1=O)C(N)C(=O)O` (stereo not given) it is 98% (inactive).
Turning to `Cc1ccc(C)c(NC(=O)CCn2cnnn2)c1`, the survival is 148% (inactive).
Then `CCc1ccccc1NC(=O)c1cc2c(Cl)nc3ccccc3c2s1`, with 42% (active).
Regarding `Cc1ccc(S(=O)(=O)N2CCN(C(=O)c3c(C)nn(-c4ccccc4)c3Cl)CC2)cc1`, the survival is 63% (inactive).
In the case of `COc1ccc(-c2nc3ccccc3o2)cc1NC(=O)c1ccc(-c2ccc(C)c(Cl)c2)o1`, the survival was 41% (active).
The figure for `CCCN1CC=C2C(C#N)=C(N)C(C#N)(C#N)C(c3cccc(OC)c3)C2C1` (stereo not given) is 95% (inactive); for `COc1ccccc1CNC(=O)c1ccc2c(c1)N(Cc1ccc(C)cc1)CCS2` it is 83% (inactive).
With `COC(=O)c1ccc(Cl)cc1NC(=O)N1CCC(CN2CCCC2)CC1`, the survival is 84% (inactive).
As to `COc1ccc(NS(=O)(=O)c2ccc3[nH]c(=O)ccc3c2)cc1OC`, the survival was 98% (inactive).
Turning to `Cc1nn(CC(=O)Nc2cccc(C(F)(F)F)c2)c(=O)c2nn(-c3ccccc3)c(C)c12`, the survival is 75% (inactive).
The figure for `CCOC(=O)c1c(NC(=O)COc2cccc(C)c2C)sc2c1CCC(CC)C2` (stereo not given) is 59% (inactive); for `CCOc1ccc(CCNC(=O)c2ccc3nc(CC)c(CC)nc3c2)cc1` it is 91% (inactive); for `Cc1c(NC(=O)c2cccs2)cccc1-c1nc2cc(Cl)ccc2o1` it is 42% (inactive).
Take `O=C(Cn1ncc2c([nH]c3ccccc32)c1=O)Nc1cc(F)ccc1F`: the survival was 81% (inactive).
For `Cc1nc(-c2ccc(S(=O)(=O)N(C)Cc3ccccc3)cc2)co1`, the survival was 95% (inactive).
For `COc1ccc(NC(=O)c2oc3ccccc3c2NC(=O)Cc2coc3cc(C)ccc23)cc1`, the survival is 70% (inactive).
The figure for `CCc1ccc(-c2nc(CSCC(=O)NCc3ccc(C)cc3)c(C)o2)cc1` is -3% (active); for `COc1ccc(C2CC(=O)c3cnc4c(-c5ccc(F)cc5)c(C)nn4c3C2)cc1OC` (stereo not given) it is 80% (inactive).
`Cc1nnc(N2CCN(C(=O)NC(C)C)CC2)c2nn(-c3ccccc3)c(C)c12`: the survival is 72% (inactive).
As for `CCCC1(C(=O)OCC)NC(c2ccccc2F)C2C(=O)N(c3ccccc3)C(=O)C21` (stereo not given), the survival was 88% (inactive).
As for `CCOc1ccc(/C=C/C(=O)NCc2ccco2)cc1OC`, the survival is 83% (inactive).
As to `Cc1nn2c(=O)cc(COC(=O)COc3ccccc3C)nc2s1`, the survival is 101% (inactive).
Consider `CCOC(=O)c1ccc(Nc2c(-c3ccc(O)cc3)nc3nc[nH]n23)cc1`, for which the survival is 91% (inactive).
With `CCC1CCc2c(sc(NC(=O)C3c4ccccc4Oc4ccccc43)c2C(=O)OC)C1` (stereo not given), the survival is 72% (inactive).
With `Cc1ccccc1NC(=O)c1cc2c(-c3ccccc3)nn(-c3ccccc3)c2s1`, the survival is 57% (inactive).
Regarding `CCn1c(CN2CCCCC2)nc2cc(NC(=O)c3ccc([N+](=O)[O-])cc3)ccc21`, the survival was 90% (inactive).
Consider `COc1ccc(N(Cc2nnc3n2CCCCC3)C(=O)Nc2ccc(Cl)cc2)cc1Cl`, for which the survival is 85% (inactive).
Take `COc1ccccc1CNC(=O)C1CCN(c2nc3ccc(C)cc3[nH]2)CC1`: the survival is 100% (inactive).
As to `Cc1nc2ccn(Cc3cccs3)c(=O)c2cc1C(=O)NCc1ccc(Cl)cc1`, the survival was 49% (inactive).
For `COC(=O)c1sc2nc3ccccc3cc2c1N`, the survival was 93% (inactive).
